# Hits are enriched below; roughly 8.9% of the tested compounds scored in any of these assays.
# DRD3 antagonist: qHTS of D3 Dopamine Receptor Antagonist: qHTS; D(3) dopamine receptor (Homo sapiens), P35462; D3R cells, DiscoveRx beta-arrestin luminescence, antagonist mode; stronger effect = lower value; max response, negative = inhibition, %; 360,000 compounds, 2.5% hits; AID 652054, 2013; in the data active = max response below about -50%; inconclusive = no clear call, values can overlap the other calls; also: % is scaled to controls: 0 for no effect and ±100 for the full control effect
# Target sequence (P35462 whole entry, looked up): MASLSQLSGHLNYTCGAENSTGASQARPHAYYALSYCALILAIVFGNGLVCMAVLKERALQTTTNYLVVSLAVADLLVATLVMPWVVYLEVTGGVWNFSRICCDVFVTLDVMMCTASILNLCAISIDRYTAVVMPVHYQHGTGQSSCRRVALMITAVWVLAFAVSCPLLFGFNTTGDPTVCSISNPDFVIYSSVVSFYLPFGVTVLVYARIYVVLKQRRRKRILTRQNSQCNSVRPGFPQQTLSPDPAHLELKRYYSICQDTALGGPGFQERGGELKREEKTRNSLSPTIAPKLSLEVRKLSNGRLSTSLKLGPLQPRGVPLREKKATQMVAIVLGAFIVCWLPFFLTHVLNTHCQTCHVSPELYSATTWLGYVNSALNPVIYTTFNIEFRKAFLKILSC
#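 Cells expressing the human receptor were seeded at 1500 cells/well, incubated overnight at 37 degrees C in 5% CO2, then exposed to library compounds with dopamine controls for 90 minutes at 37 degrees C before luminescent detection.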
# MCF10A rerep: A quantitative high throughput screen for small molecules that induce DNA re-replication in MCF 10a normal breast cells | MCF 10A DNA re-replication, Hoechst nuclear intensity, 48 h | Potency, µM (titrated, usually from 46.1 µM), without a hit: at the top dose activity, positive = re-replication, hits mostly activators | 350,000 compounds, 2.9% hits; also: potency is read from the fitted curve at half-maximal effect; % of control where 0% means no effect; nearly all actives have a fitted effect of over 50% in size
# KB-3-1 cytotox: qHTS assay for MDR1-selective chemotherapeutics: Primary screen using the parental adenocarcinoma cell KB-3-1. KB-3-1 viability, CellTiter-Glo ATP luminescence, 72 h. Potency, µM (top dose mostly 46.1 µM), actives largely listed as cytotoxic. 400,000 compounds, 1.4% hits. AID 1347075, 2019; also: potency is read from the fitted curve at half-maximal effect; % is scaled to controls: 0 for no effect and ±100 for the full control effect; nearly all actives have a fitted effect of over 60% in size
#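 Cells are dispensed, compounds pinned in, plates held at 37 °C for 72 h, then CellTiter-Glo is added and luminescence read after 10 minutes. Cell line: parental KB-3-1 in phenol-red-free DMEM, 10% FBS.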
# DRD3 agonist: qHTS of D3 Dopamine Receptor Agonist: qHTS; D(3) dopamine receptor (Homo sapiens), P35462; AID 652048, 2013; 410,000 compounds, 0.58% hits; max activation, %; D3R DiscoveRx beta-arrestin cells, luminescence, 90 min; in the data active = max activation above about 30%; also: 0% is about no effect
#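 Agonist mode: compounds and dopamine controls were applied to plated cells for 90 min at 37 degrees C after an overnight attachment at 1500 cells/well. Luminescent read-out followed 30 - 60 minutes at room temperature with DiscoveRx detection reagent.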
# KB-V1 cytotox: qHTS assay for MDR1-selective chemotherapeutics: Primary screen using the drug-selected MDR subline cells KB-V1; KB-V1 MDR cells viability, CellTiter-Glo, 72 h; Potency, µM (highest dose often 46.1 µM), most hits filed as cytotoxic; 400,000 compounds, 3.4% hits; AID 1347076, 2019; also: potency is read from the fitted curve at half-maximal effect; % is scaled to controls: 0 for no effect and ±100 for the full control effect; nearly all actives have a fitted effect of over 60% in size
#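 Readout: CellTiter-Glo luminescence, 10 min after addition. Cells: KB-V1 MDR subline, 72 h at 37 degrees C with compound. Analysis: corrected, normalized data fitted to concentration-effect curves.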
# SW480 rerep: A quantitative high throughput screen for small molecules that induce DNA re-replication in SW480 colon adenocarcinoma cells; AID 624297, 2012; 340,000 compounds, 1.8% hits; Potency, µM (doses to about 46.1 µM), for inactives: at the top dose re-replication activation, hits mostly activators; SW480 DNA re-replication, Hoechst DNA content imaging, 48 h; also: potency is read from the fitted curve at half-maximal effect; % of control where 0% means no effect; nearly all actives have a fitted effect of over 55% in size
#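 Treated cells incubate 48 hr (37 C, 5% CO2), are stained 40 min with Hoechst, and nuclear fluorescence is enumerated; a rise in nuclei with high DNA signal marks re-replication.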
# Numbers without * were called inactive; i = inactive; ? = inconclusive; . = not tested or not shown; [ ] = dose if it differs, or a comment. Unless noted, calls follow the shape of the dose curve; as a rule, active = well fitted curve in the direction sought with a large enough effect; inconclusive = small, poorly fitted or top-dose-only effect, or another doubt; inactive = no such curve, though single readings can be large; an effect the other way counts as inactive or inconclusive.
SMILES,DRD3 antagonist,MCF10A rerep,KB-3-1 cytotox,DRD3 agonist,KB-V1 cytotox,SW480 rerep
Cc1ccc(C)c(N2CCN(C(=O)c3cc4c(=O)n(Cc5cccnc5)ccc4nc3C)CC2)c1,.,.,i,-11.4,i,.
O=S(=O)(c1ccc(NC(=S)NN=Cc2ccccc2O)cc1)N1CCCCC1,-10.8,14.9%,i,3.5,7.31µM*,?
Cc1cccc(N2CCN(C(=O)N3CCOCC3)CC2)c1C,-16.2,?,20.6µM*,-10.1,?,16.4µM*
O=C(NCc1ccco1)C(c1ccco1)N(Cc1cccs1)C(=O)Cn1nnc2ccccc21 (centres undefined),-7.3,22.3%,i,2.9,i,0.9%
CC(C)CNC(=O)c1ccccc1NC(=O)CCSc1ccccc1,18.0,?,i,6.5,20.6µM*,0.8%
C[C@H](CO)N1C[C@H](C)[C@@H](CN(C)S(=O)(=O)c2cn(C)cn2)Oc2c(NS(=O)(=O)c3cn(C)cn3)cccc2C1=O,17.5,1.4%,i,6.3,i,2.0%
Cc1ccc(S(=O)(=O)C(CNS(=O)(=O)c2cc(F)ccc2F)c2cccs2)cc1 (centres undefined),.,.,.,-15.3,.,.
Cc1ccc(-n2ncc(C(=O)NCCc3ccsc3)c2C2CCN(C(=O)OC(C)(C)C)CC2)cc1C,.,.,i,2.8,i,.
COc1ccc(C2=Nc3ccc(OC(F)(F)F)cc3NC(c3cccnc3)=N2)cc1,.,.,i,36.5*,i,.
COc1ccc(C(=O)NCCn2cc(SCc3ccc(C(F)(F)F)cc3)c3ccccc32)cc1OC,.,.,i,3.4,i,.
CN1CCN(NC(=O)c2ccc(S(=O)(=O)N3CC4(C)CC3CC(C)(C)C4)cc2)CC1 (centres undefined),0.3,?,i,-6.1,i,18.4µM*
CSc1nc(SCC(N)=O)c2c3c(sc2n1)CN(C)CC3,-53.7*,1.8%,i,-12.1,i,?
O=C(Nc1cccc(Br)c1)c1ccc(CSc2ccccc2)cc1,-15.0,-0.8%,i,3.7,?,1.2%
Cc1ccc(S(=O)(=O)N(CC(O)CN2CCCC2)c2ccccc2)cc1 (centres undefined),?,0.4%,i,-24.6,i,2.1%
O=C(CCn1c(SCC(=O)NCc2ccco2)nc2ccccc2c1=O)NCCc1ccccc1,7.0,-2.4%,i,2.8,20.6µM*,-7.2%
Cc1ccc(-c2csc(NC(=O)CSc3nnc4c(n3)[nH]c3ccccc34)n2)cc1,-7.1,16.4µM*,?,2.3,?,?
O=C(NCc1ccc2c(c1)OCO2)c1ccc(C2SCC(=O)N2Cc2ccco2)cc1 (centres undefined),-3.3,10.8%,i,-0.1,20.6µM*,-1.9%
Cc1oc2c(c1C(=O)N1CCC(C)CC1)C(=O)c1ccccc1C2=O,-6.2,18.0%,20.6µM*,3.7,18.4µM*,11.6µM*
C=CCc1cccc(/C=N/NC(=O)CNc2cccc3ccccc23)c1O,-15.1,?,?,-5.1,i,?
COc1ccc(OC)c(NC(=O)C2=C(C)C(=O)OC23CCN(C(C)C)CC3)c1,.,.,i,-10.4,i,.
CC(Cc1ccccn1)NC(=O)c1ccc(OC2CCN(CCc3ccccc3)CC2)cc1 (centres undefined),-66.2*,2.5%,?,-9.8,?,3.6%
CCn1cc2nc(SCc3cc(C)ccc3C)n(Cc3ccc(C)cc3)c(=O)c2n1,.,.,i,-1.9,i,.
COc1cc(OC)c2c(-c3ccccc3)cc(=O)oc2c1,-5.4,-2.6%,i,-15.2,i,-8.7%
Cc1cc(=O)n(CC(=O)Nc2ccc(Cl)c(Cl)c2)c(-n2nc(C)cc2C)n1,.,.,?,-10.3,i,.
CCc1nc(N)nc(N)c1-c1ccc(N(C)Cc2ccccc2)c([N+](=O)[O-])c1,1.2,14.4%,4.11µM*,1.0,1.84µM*,22.0%
SMILES,DRD3 antagonist,MCF10A rerep,KB-3-1 cytotox,DRD3 agonist,KB-V1 cytotox,SW480 rerep
COc1ccc(S(=O)(=O)N(CC(=O)Nc2ccc(Br)cc2)Cc2ccccc2)cc1,.,.,i,-15.9,?,.
O=c1c2ccccc2ncn1Cc1ccc(Cl)c(Cl)c1,2.2,1.16µM*,i,8.5,i,23.2%
O=C1NC(=O)C(=Cc2ccccc2[N+](=O)[O-])S1,?,20.6µM*,?,-10.1,?,?
CC1CCCN(CCCOc2ccccc2-c2ccccc2)C1 (centres undefined),-67.1*,4.1%,i,-18.4,?,27.0%
COC(=O)c1nn(-c2ccc(OC)cc2)ccc1=O,28.0,-2.2%,i,1.8,i,0.6%
COCCCNC(=S)N1CCCN(c2nc3cc(C)c(C)cc3cc2C#N)CC1,2.0,18.4µM*,i,-2.9,i,?
C=CCn1nc(-c2ccccc2)cc1C(=O)OCC,111.7,2.1%,i,40.0*,i,-11.2%
CCC(NC(=O)c1cccc(Cn2nc(C)c([N+](=O)[O-])c2C)c1)c1ccc(C(C)C)cc1 (centres undefined),13.0,3.8%,i,-20.5,2.91µM*,-5.4%
COCCNC(=O)CN(CCc1ccccc1)S(=O)(=O)c1ccc(OC)cc1,-6.4,-1.4%,i,5.4,18.4µM*,2.7%
CCOC(=O)C1Nc2ccc(C(F)(F)F)cc2C2c3ccccc3CC12 (centres undefined),-23.5,?,16.4µM*,0.0,18.4µM*,2.9%
COc1ccc(C)c2sc(N(CCCN(C)C)C(=O)CS(=O)(=O)c3ccc(F)cc3)nc12,18.4,3.66µM*,i,-15.8,i,-20.1%
Cc1ccc2cc(CCNC(=O)c3ccco3)c(=O)[nH]c2c1,-102.6*,2.2%,i,5.8,i,-2.5%
CC1CCN(C2=NC(=O)/C(=C/c3ccccc3F)S2)CC1,-23.9,?,i,-40.8,i,-2.5%
COc1ccc(OC)c(S(=O)(=O)Nc2cc(OC)c(Cl)cc2OC)c1,-5.6,?,i,-10.4,i,26.4%
CCN(C(=O)C(C)Sc1nnc(-c2ccncc2)n1C)C1CCCCC1 (centres undefined),-3.7,1.4%,i,-27.0,16.4µM*,-4.3%
COc1ccc(S(=O)(=O)NC(C)C(=O)Nc2ccccc2)cc1Cl (centres undefined),4.8,11.2%,.,-0.5,.,3.7%
COc1ccccc1N1CCN(c2cc(C)nc3c(-c4ccc(Cl)cc4)c(C)nn23)CC1,.,.,.,4.5,.,.

# Screening results as filed in PubChem BioAssay.
